GCN5L2 inh – inhibitors of human GCN5L2 histone acetyltransferase; Q92830; GCN5L2 HAT assay, ThioGlo1 CoA-SH fluorescence; Potency, µM (titrated, usually from 58.9 µM), inactives show at the top dose activity change, negative = inhibition, actives largely listed as inhibitors; 390,000 tested, 0.21% active; AID 504327
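Enzyme at 20nM final was mixed with library compounds for 15 min at room temperature. Peptide H3(1-25) at 75uM, acetyl-CoA at 70uM and ThioGlo1 at 50uM were then added. Plates were read immediately and after 20 min (Ex340nm/Em540nm).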
PLK1 PBD inh – inhibitors of human PLK1 polo-box domain binding; Plk1 PBD binding of FITC phosphopeptide, fluorescence polarization; AID 720504; P53350; 360,000 tested, 2.8% active; Potency, µM, for inactives: max response, negative = inhibition, hits mostly inhibitors; further: series mostly up to about 57 µM; nearly all actives have a fitted effect of over 65% in size
TDP1 inh – blocks human tyrosyl-DNA phosphodiesterase 1 | Potency, µM (highest dose often 130 µM), inactives show at the highest dose activity change, negative = inhibition, most hits filed as inhibitors | 350,000 tested, 0.28% active | recombinant TDP1, AlphaScreen DNA substrate cleavage; further: nearly all actives have a fitted effect of over 40% in size
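Recombinant human Tdp1 (E. coli-expressed, 1 nM final) preincubated with compounds 15 min at room temperature, then 5'-biotin/3'-phosphotyrosine-FITC DNA substrate (15 nM final) added for 5 min. AlphaScreen beads (10 ug/ml final) added 10 min; cleavage lowers signal.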
VDR inhibitor – vitamin D3 receptor (human) inhibition. P11473. VDR-SRC2-3 peptide fluorescence polarization, 2 h. Potency, µM, inactives show max response, negative = inhibition, usual class: inhibitors. 400,000 tested, 0.93% active. AID 504847
Target sequence (P11473 whole entry, looked up): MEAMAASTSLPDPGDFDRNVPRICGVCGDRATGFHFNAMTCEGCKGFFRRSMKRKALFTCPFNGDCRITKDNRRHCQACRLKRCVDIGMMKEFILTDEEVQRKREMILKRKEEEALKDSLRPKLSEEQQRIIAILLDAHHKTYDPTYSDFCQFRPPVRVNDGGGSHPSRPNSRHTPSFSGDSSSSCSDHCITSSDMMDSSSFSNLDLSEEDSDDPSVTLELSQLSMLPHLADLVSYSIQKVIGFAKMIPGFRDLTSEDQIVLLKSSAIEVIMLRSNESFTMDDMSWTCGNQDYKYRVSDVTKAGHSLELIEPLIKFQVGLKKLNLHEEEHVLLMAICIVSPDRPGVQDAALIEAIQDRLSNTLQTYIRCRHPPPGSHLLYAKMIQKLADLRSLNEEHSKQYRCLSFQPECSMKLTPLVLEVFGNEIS
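Compounds are added to VDR with labelled SRC2-3 coactivator peptide and held 2 h at room temperature. Inhibition of the VDR–peptide interaction is then read as a change in fluorescence polarization.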
TDP1 cell CPT – growth inhibition of DT40 Tdp1-/-;hTDP1 cells with camptothecin (screen for TDP1 inhibitors); chicken DT40 Tdp1-/-;hTDP1 cells + 20 nM CPT, ATP luminescence, 48 h; Potency, µM (titrated, usually from 46.2 µM), for inactives: at the highest dose activity change, negative = growth inhibition, hits mostly inhibitors; 420,000 tested, 12% active; AID 686979; further: nearly all actives have a fitted effect of over 55% in size
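Cell growth measured by CellTiter-Glo luminescence after a minimum 48 h, 37 C compound exposure with 20 nM CPT in Tdp1-knockout DT40 cells stably expressing hTDP1, seeded 400/well; qHTS titration format.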
DT40 TDP1 no CPT – qHTS for Inhibitors of human tyrosyl-DNA phosphodiesterase 1 (TDP1): qHTS in cells in absence of CPT; DT40 Tdp1-/- hTDP1 cells, no CPT, ATP luminescence, 48 h; Potency, µM (highest dose often 46.2 µM), inactives show top-dose activity change, negative = growth inhibition, most hits filed as inhibitors; 420,000 tested, 15% active; AID 686978, 2013; further: nearly all actives have a fitted effect of over 55% in size
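Luminescent ATP content (CellTiter-Glo) served as the growth readout. Knockout chicken DT40 cells expressing human TDP1 were exposed to compounds without camptothecin for a minimum 48 hr at 37 °C.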
* hit, by the source's call; [ ] = remark or other dose. An excerpt weighted towards active compounds, which were near 18% of everything screened. The call rests on the fitted dose curve; in most records, active means well fitted curve in the direction sought with a large enough effect; inconclusive means small, poorly fitted or top-dose-only effect, or another doubt; inactive means no such curve, though single readings can be large; an effect the other way counts as inactive or inconclusive. On the % scale 0 is the no-effect control and ±100 the full control effect; potency means the concentration at half of the fitted maximal effect.

Results for CSCCC(c1nnnn1-c1c(C)cccc1C)N1CCC(n2c(=O)[nH]c3ccccc32)CC1 (stereo not given) ?
PLK1 PBD inh: -2.5%; TDP1 cell CPT: 25.9µM*; DT40 TDP1 no CPT: 18.4µM*

How did COc1ccc(-c2oc3cc(OC)ccc3c(=O)c2O)cc1 do in these assays?
GCN5L2 inh: inconclusive; TDP1 inh: 5.7%[56.1 µM]; VDR inhibitor: -9.3%; TDP1 cell CPT: 11.9µM*; DT40 TDP1 no CPT: 11.9µM*

What do the screens show for `COc1ccc(C(=O)N/N=C\c2coc3ccc(C)cc3c2=O)cc1`?
GCN5L2 inh: -3.0%; PLK1 PBD inh: -12.3%; TDP1 inh: inconclusive; VDR inhibitor: -14.6%; TDP1 cell CPT: -36.5%; DT40 TDP1 no CPT: -20.1%

How did Cc1ccccc1OCC(=O)Nc1ccccc1C(=O)OCc1cc(=O)n2nc(C3CC3)sc2n1 do in these assays?
GCN5L2 inh: 0.9%; TDP1 inh: 1.2%; VDR inhibitor: 4.2%; TDP1 cell CPT: 1.64µM*; DT40 TDP1 no CPT: 1.64µM*

What do the screens show for `CN(C)c1nc(OCCNC(=O)COc2ccc(Cl)cc2Cl)nc(N2CCCCC2)n1`?
GCN5L2 inh: -6.7%; PLK1 PBD inh: -1.3%; TDP1 inh: 2.4%; VDR inhibitor: 6.2%; TDP1 cell CPT: 9.2µM*; DT40 TDP1 no CPT: 11.6µM*

What do the screens show for `O=P(c1ccccc1)(c1ccccc1)N(c1ccccc1)c1ccccc1`?
GCN5L2 inh: 2.3%; PLK1 PBD inh: 5.1%; TDP1 inh: -1.2%; VDR inhibitor: -2.2%; TDP1 cell CPT: 2.91µM*; DT40 TDP1 no CPT: 4.61µM*

What do the screens show for `O=C1NCN(c2ccccc2)C12CCN(C(c1ccnc3ccccc13)c1nnnn1C1CCCC1)CC2` (stereo not given)?
PLK1 PBD inh: -1.1%; TDP1 cell CPT: inconclusive; DT40 TDP1 no CPT: inconclusive

What do the screens show for `COc1ccc(NC2Oc3cc4c(cc3C(c3cc(OC)c(OC)c(OC)c3)C2C)OCO4)cc1` (stereo not given)?
PLK1 PBD inh: -4.4%; VDR inhibitor: -8.0%; TDP1 cell CPT: 4.61µM*; DT40 TDP1 no CPT: 4.11µM*

How did CN1CCN(c2cc(N3CCCCCC3)c(F)cc2[N+](=O)[O-])CC1 do in these assays?
GCN5L2 inh: -0.4%; PLK1 PBD inh: 3.3%; TDP1 inh: 6.7%; VDR inhibitor: -28.9%; TDP1 cell CPT: inconclusive; DT40 TDP1 no CPT: 29.1µM*

Results for [O-][Cl+2]([O-])O ?
TDP1 inh: 11.6%

How did COC(=O)C1=C(c2cccc(OCc3ccccc3)c2)C[C@@H]2CC[C@H]1N2C(=O)NCc1cccc(F)c1 do in these assays?
GCN5L2 inh: -18.3%; PLK1 PBD inh: 3.8%; TDP1 inh: 0.2%; VDR inhibitor: -20.6%; TDP1 cell CPT: inconclusive; DT40 TDP1 no CPT: inconclusive

What do the screens show for `COc1cc([C@@H]2c3cc4c(cc3C[C@H]3COC(=O)[C@@H]32)OCO4)cc(OC)c1O`?
TDP1 inh: 1.3%; VDR inhibitor: -11.6%; TDP1 cell CPT: 0.0708µM*; DT40 TDP1 no CPT: 0.0316µM*

How did COC(=O)C1=C(c2ccc(F)cc2F)C[C@@H]2CC[C@H]1N2C(=O)NCCOc1ccccc1Cl do in these assays?
GCN5L2 inh: -1.1%; PLK1 PBD inh: 6.4%; TDP1 inh: -1.6%; VDR inhibitor: -4.7%; TDP1 cell CPT: inconclusive; DT40 TDP1 no CPT: inconclusive

What do the screens show for `C=CCn1c(O)c(C(CC)=NCc2ccc3c(c2)OCO3)c(=O)[nH]c1=O`?
GCN5L2 inh: -2.1%; PLK1 PBD inh: -13.7%; TDP1 inh: 1.2%; VDR inhibitor: -12.1%; TDP1 cell CPT: inconclusive; DT40 TDP1 no CPT: inconclusive

What do the screens show for `Fc1ccc(N2Cc3ccccc3-n3nncc3C2)cc1`?
PLK1 PBD inh: -2.2%; TDP1 cell CPT: inconclusive; DT40 TDP1 no CPT: inconclusive

How did C=CCn1c(O)c(C(C)=NC(C)c2ccccc2)c(=O)[nH]c1=O (stereo not given) do in these assays?
GCN5L2 inh: -7.0%; PLK1 PBD inh: -2.8%; VDR inhibitor: -18.0%; TDP1 cell CPT: inconclusive; DT40 TDP1 no CPT: 16.4µM*

Results for CNC(Cc1c[nH]c2ccccc12)C(=O)O (stereo not given) ?
GCN5L2 inh: -8.3%; TDP1 inh: -7.9%[56.1 µM]; VDR inhibitor: 1.5%; TDP1 cell CPT: inconclusive; DT40 TDP1 no CPT: inconclusive

What do the screens show for `Cc1ccc(C(C#N)=Cc2ccc3c(c2)OCO3)cc1`?
PLK1 PBD inh: -11.2%; TDP1 cell CPT: inconclusive; DT40 TDP1 no CPT: 11.6µM*

How did CCCNC(=O)c1c(N)n(Cc2ccc3c(c2)OCO3)c2nc3ccccc3nc12 do in these assays?
GCN5L2 inh: -20.7%; PLK1 PBD inh: -4.0%; TDP1 inh: 3.1%; VDR inhibitor: -13.6%; TDP1 cell CPT: -4.4%; DT40 TDP1 no CPT: -9.1%

How did C1=NCCCN2CCCCC12 (stereo not given) do in these assays?
PLK1 PBD inh: 5.2%; TDP1 cell CPT: -4.5%; DT40 TDP1 no CPT: -3.6%

Results for CC(C)CCn1c(=O)c(C(=O)NCc2ccco2)c(O)c2ccccc21 ?
GCN5L2 inh: 2.7%; PLK1 PBD inh: -1.8%; VDR inhibitor: 10.3%; TDP1 cell CPT: inconclusive; DT40 TDP1 no CPT: 9.2µM*

What do the screens show for `CCOC(=O)c1c(N)n(Cc2ccc(OC)cc2)c2nc3ccccc3nc12`?
GCN5L2 inh: -10.4%; TDP1 inh: -1.9%

Results for C[C@]12CCC(=O)C(O)=C1CC[C@@H]1[C@@H]2CC[C@]2(C)C(=O)CC[C@@H]12 ?
GCN5L2 inh: -6.1%; PLK1 PBD inh: -13.5%; TDP1 inh: 3.6%; VDR inhibitor: 4.9%; TDP1 cell CPT: 3.1%; DT40 TDP1 no CPT: inconclusive

What do the screens show for `Cc1[nH]cnc1CCN`?
TDP1 inh: 15.3%

Results for CN(Cc1cccc(-c2ccncc2)c1)C(=O)Oc1ccccc1Cl ?
PLK1 PBD inh: -11.1%; TDP1 cell CPT: inconclusive; DT40 TDP1 no CPT: inconclusive

What do the screens show for `CCC(C)(C)n1nnnc1C(c1cccs1)N1CC=C(c2ccc(F)cc2)CC1` (stereo not given)?
GCN5L2 inh: -7.9%; PLK1 PBD inh: 0.7%; TDP1 inh: 5.1%; VDR inhibitor: -5.2%; TDP1 cell CPT: 23.1µM*; DT40 TDP1 no CPT: inconclusive

How did Cc1nnc(NC(=O)c2cccn(Cc3ccccc3F)c2=O)s1 do in these assays?
GCN5L2 inh: -5.7%; TDP1 inh: 7.7%; VDR inhibitor: 3.2%; TDP1 cell CPT: 3.0%; DT40 TDP1 no CPT: -1.2%

How did CNC(=S)N(C)CCc1cc2c(c(OC)c1C=C1C(=O)NC(=O)NC1=O)OCO2 do in these assays?
GCN5L2 inh: -3.9%; PLK1 PBD inh: inconclusive; TDP1 inh: 0.0%; VDR inhibitor: -4.2%; TDP1 cell CPT: -0.2%; DT40 TDP1 no CPT: 1.4%
